Reference: the supplement of paper PMC10338343
± gives the standard deviation.

system: MILI (PIWIL2) piRISC loaded with L1MC piRNA (26 nt); assay: pre-steady-state target cleavage rate (min^-1); guide: L1MC piRNA 5'p-UAACUAAAUACUAUGCAAGCUGUAGG; MIWI and MILI are mouse PIWI proteins and EfPiwi is from a freshwater sponge; tags in brackets are library labels; higher = faster piRNA-guided slicing of the target; conditions: auxiliary factor: 500 nM mouse GTSF1
In short: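 Using HEPES–potassium acetate buffer at 33 °C, 1 nM active affinity-purified piRISC with a single synthetic guide was mixed with 0.1 nM transcribed, DNA-blocked target RNA library for 0–8 or 0–960 min, with or without 500 nM GTSF1 partner protein. Uncleaved targets were sequenced and normalised to depth and to weakly complementary targets, and three trials were pooled with k3 capped at 0.0001 min^-1. A burst-and-steady-state fit gave the pre-steady-state cleavage rate.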

Row | Sequence | pre-steady-state target cleavage rate
1 | UCCUGGAUCUCGUUGCAUAGUAUUUUCAAA | 0.0482 ± 0.013
2 | UCCUGGUACAGCUUGCAAAGUAUAUAGUUA | 0.0931 ± 0.016
3 | UCCUGCAACAGCUUGCAUAGUAUUUACUUA | 0.122 ± 0.012
4 | UCCUGGAUGAGCUUGCUUAGUAUUUAGAAA | 0.0548 ± 0.017
5 | UCCUGGAUCUCGUUGCAUAGUAUUUACAAA | 0.0638 ± 0.014
6 | UCCUGGAUGAGCUUGCAAAGUUUUUAGUUA | 0.00724 ± 0.004
7 | UCCUGGAUGUCGUUCCAUAGUAUUUAGUUA | 0.00992 ± 0.0041
8 | UCCUGGUACAGCUUGCAUAGAAUUUACUUA | 0.0206 ± 0.011

same assay, conditions: auxiliary factor: none (no GTSF1)

Row | Sequence | pre-steady-state target cleavage rate
9 | UCCUGGAUGUCGAACCAUAGUUUUUAGUAA | < 0.0001
10 | UCCUGGUACAGCUUGCAUACAUUUUAGUUA | 0.00408 ± 0.0037
11 | UCCUGGAUGUCGAACGUUAGUAUUUACAAA | < 0.0001
12 | UCCUGGAUGUCGAACCAAAGUAUUUAGAUA | < 0.0001
13 | UCCUGGAUGAGCUUGCAUACAUUUUAGUUA | 0.00358 ± 0.0026
14 | UCCUGGAUGUCGAACGUAAGUAUUAUAGUUA | < 0.0001
15 | UCCUGGAUGUCGAACGUUAGUAAUUAGUUA | < 0.0001
16 | UCCUGGAUGUCGAACGUAUCUAUAUUGUUA | < 0.0001
